Test results reported in PubChem BioAssay (Tox21).
Results filed as inconclusive are left out. The source made the active and inactive calls. Unless noted, calls come from the whole dose curve; as a rule, active = well fitted curve in the direction sought with a large enough effect in the repeat runs; inconclusive = weak or mixed curves; inactive = no such curve, though single readings can be large; an effect the other way counts as inactive or inconclusive.

Tests used:
[1] = system: thyroid hormone receptor (rat, GH3 cells); experiment: qHTS assay to identify small molecule agonists of the thyroid receptor (TR) signaling pathway (AID 743066; calls by dose curve)
[2] = target: Estrogen receptor (Homo sapiens) (UniProt P03372); experiment: qHTS assay to identify small molecule antagonists of the estrogen receptor alpha (ER-alpha) signaling pathway (AID 743069; active = well fitted curve in the direction sought with a large enough effect in the signal ratio in the repeat runs, not every such curve was filed as active; the % refers to the signal ratio)
Method in brief: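 Reporter cells (ER-alpha-bla, HEK293 background) are conditioned overnight in stripped-serum medium (2% charcoal-stripped FBS). Compound and 17beta-estradiol exposure runs 18 hr at 37C, 5% CO2.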

[3] = qHTS assay to identify small molecule antagonists of the estrogen receptor alpha (ER-alpha) signaling pathway - cell viability counter screen (AID 743074; calls by dose curve;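 note: HEK293 cells carrying ER-alpha-UAS-bla reporter stimulated with 17beta-estradiol; nearly all actives have a fitted effect of over 45% in size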)
[4] = target: Estrogen receptor (Homo sapiens) (UniProt P03372); experiment: qHTS assay to identify small molecule agonists of the estrogen receptor alpha (ER-alpha) signaling pathway (AID 743075; calls by dose curve;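 note: HEK293 GripTite cells with ER-alpha and UAS-driven beta-lactamase reporter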)
[5] = qHTS assay to identify small molecule antagonists of the estrogen receptor alpha (ER-alpha) signaling pathway using the BG1 cell line - cell viability counter screen (AID 743081);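 note: compound given together with 17beta-estradiol as the ER stimulus; series mostly up to about 70 µM; nearly all actives have a fitted effect of over 45% in size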
Aromatase (Homo sapiens) = Aromatase (Homo sapiens) (UniProt P11511); experiment: qHTS assay to identify aromatase inhibitors (AID 743083); note: series mostly up to about 70 µM; nearly all actives have a fitted effect of over 55% in size
[6] = qHTS assay to identify aromatase inhibitors - cell viability counter screen (AID 743084);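 note: cells stimulated with testosterone during compound exposure; nearly all actives have a fitted effect of over 55% in size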
[7] = target: Peroxisome proliferator-activated receptor gamma (Homo sapiens) (UniProt P37231); experiment: qHTS assay to identify small molecule agonists of the peroxisome proliferator-activated receptor gamma (PPARg) signaling pathway (AID 743094; active = well fitted activation curve with a large enough effect in the signal ratio in the repeat runs, not every such curve was filed as active; the % refers to the signal ratio)
Method in brief: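 Quantitative HTS agonist mode: stable HEK293H line with UAS-beta-lactamase reporter under PPARg control, 17 h compound exposure at 37C, fluorescence after 1 h FRET substrate loading at room temperature.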

[8] = target: Peroxisome proliferator-activated receptor gamma (Homo sapiens) (UniProt P37231); experiment: qHTS assay to identify small molecule antagonists of the peroxisome proliferator-activated receptor gamma (PPARg) signaling pathway (AID 743191; calls by dose curve; note: series mostly up to about 63 µM; nearly all actives have a fitted effect of over 30% in size)
Method in brief: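 GeneBLAzer PPARg UAS-bla HEK293H cells, 5 h post-plating, exposed to compounds 17 h at 37C. LiveBLAzer B/G FRET substrate added for 1 h at room temperature; beta-lactamase reporter read by fluorescence intensity.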

[9] = qHTS assay to identify small molecule antagonists of the peroxisome proliferator-activated receptor gamma (PPARg) signaling pathway - cell viability counter screen (AID 743194); note: nearly all actives have a fitted effect of over 55% in size
Method in brief: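 Cytotoxicity counter screen in PPARg-bla HEK293H cells, same wells as reporter assay. Compounds plus 50 nM rosiglitazone (final) for 17 h at 37 C, then viability read by CellTiter-Glo luminescence.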

[10] = qHTS assay for small molecule agonists of the antioxidant response element (ARE) signaling pathway - cell viability counter screen (AID 743203; calls by dose curve; note: nearly all actives have a fitted effect of over 55% in size)
Method in brief: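 Seeded at 2,000 cells/well, ARE-bla HepG2 cells were incubated 5 hrs before compound addition. After 16 hrs of treatment at 37C with 5% CO2, CellTiter-Glo reagent was added and luminescence read 30 min later.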

[11] = qHTS assay for small molecule activators of the heat shock response signaling pathway - cell viability counter screen (AID 743209); note: nearly all actives have a fitted effect of over 50% in size
Method in brief: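 First, HSE-bla HeLa cells were seeded at 1500 cells/well and kept overnight at 37 C. Next, compounds were pinned in and incubated 5 h. After the FRET substrate step, CellTiter-Glo was added and luminescence read 30 min later.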

[12] = target: Aryl hydrocarbon receptor (Homo sapiens) (UniProt P35869); experiment: qHTS assay to identify small molecule that activate the aryl hydrocarbon receptor (AhR) signaling pathway (AID 743085);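 note: HG2L7.5c1 human HepG2 liver cells with stably integrated DRE-driven firefly reporter; series mostly up to about 70 µM; nearly all actives have a fitted effect of over 15% in size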
Method in brief: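 A multiplexed format paired cell viability (CellTiter-Fluor fluorescence) with AhR-dependent luciferase output (ONE-Glo luminescence) in the same wells of HepG2 DRE-luc cells after 24 h compound exposure at 37C.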

[13] = qHTS assay to identify small molecule that activate the aryl hydrocarbon receptor (AhR) signaling pathway - cell viability counter screen (AID 743086);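 note: HepG2 liver cells carrying the AhR DRE luciferase reporter; series mostly up to about 70 µM; nearly all actives have a fitted effect of over 45% in size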
Method in brief: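 HepG2-AhR-luc (HG2L7.5c1) cells, 4000/well, treated 24 h at 37 C with compound; viability measured as CellTiter-Fluor fluorescence after 30 min in the same wells as the luciferase read.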

[14] = qHTS assay for small molecule agonists of the antioxidant response element (ARE) signaling pathway (AID 743202; active = well fitted activation curve with a large enough effect in the signal ratio in the repeat runs, not every such curve was filed as active; the % refers to the signal ratio)
Method in brief: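 Agonist mode reporter screen: HepG2 cells with ARE-controlled beta-lactamase are incubated with test compounds for 16 h at 37 C, and beta-lactamase activity is measured as fluorescence of cleaved B/G FRET substrate.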

[15] = qHTS assay for small molecule activators of the heat shock response signaling pathway (AID 743210; active = well fitted activation curve with a large enough effect in the signal ratio in the repeat runs, with a control signal flat, not every such curve was filed as active; the % refers to the signal ratio;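 note: HeLa cells with beta-lactamase reporter driven by heat shock elements; series mostly up to about 63 µM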)
Method in brief: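 Quantitative high-throughput format using an engineered HeLa line in which heat shock response elements drive beta-lactamase; after 5 h with compound, cells received a B/G FRET substrate and fluorescence was read.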

[16] = target: Estrogen receptor (Homo sapiens) (UniProt P03372); experiment: qHTS assay to identify small molecule agonists of the estrogen receptor alpha (ER-alpha) signaling pathway using the BG1 cell line (AID 743079); note: nearly all actives have a fitted effect of over 20% in size
[17] = qHTS assay to identify small molecule antagonists of the estrogen receptor alpha (ER-alpha) signaling pathway using the BG1 cell line (AID 743080; calls by dose curve;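 note: BG1 cells stimulated with 17beta-estradiol alongside compound; series mostly up to about 70 µM; nearly all actives have a fitted effect of over 25% in size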)
Method in brief: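 Luminescence from a 4×ERE-luciferase reporter in BG1-Luc-4E2 cells served as read-out. Cells, pre-cultured 5 days in stripped-serum phenol-red-free medium, were exposed to compound with 17beta-estradiol co-stimulation for 21.5 h at 37 C.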

Measured: Potency

Aryl hydrocarbon receptor (Homo sapiens), sequence (P35869 whole entry, looked up): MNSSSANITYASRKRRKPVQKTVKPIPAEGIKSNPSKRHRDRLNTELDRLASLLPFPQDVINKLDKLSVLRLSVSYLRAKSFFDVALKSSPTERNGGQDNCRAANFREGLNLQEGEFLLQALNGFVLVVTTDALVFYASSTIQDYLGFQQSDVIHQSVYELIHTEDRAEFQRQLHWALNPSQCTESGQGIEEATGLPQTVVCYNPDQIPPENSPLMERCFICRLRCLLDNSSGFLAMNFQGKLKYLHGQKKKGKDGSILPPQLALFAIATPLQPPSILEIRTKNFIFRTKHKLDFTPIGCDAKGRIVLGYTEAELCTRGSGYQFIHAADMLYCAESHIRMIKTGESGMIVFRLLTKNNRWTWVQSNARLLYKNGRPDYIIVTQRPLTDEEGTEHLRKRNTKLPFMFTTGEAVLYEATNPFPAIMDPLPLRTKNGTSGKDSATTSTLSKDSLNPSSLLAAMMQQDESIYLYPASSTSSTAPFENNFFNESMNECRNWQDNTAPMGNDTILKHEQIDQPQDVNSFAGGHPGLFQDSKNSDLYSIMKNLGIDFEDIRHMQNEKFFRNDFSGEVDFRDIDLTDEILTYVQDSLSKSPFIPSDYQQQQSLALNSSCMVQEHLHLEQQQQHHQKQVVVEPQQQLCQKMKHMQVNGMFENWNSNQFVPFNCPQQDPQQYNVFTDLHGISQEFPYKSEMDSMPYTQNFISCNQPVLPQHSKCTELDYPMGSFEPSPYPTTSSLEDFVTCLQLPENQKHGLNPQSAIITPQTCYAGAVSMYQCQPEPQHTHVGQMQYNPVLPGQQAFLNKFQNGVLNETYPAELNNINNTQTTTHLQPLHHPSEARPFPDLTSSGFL
Aromatase (Homo sapiens), sequence (P11511 whole entry, looked up): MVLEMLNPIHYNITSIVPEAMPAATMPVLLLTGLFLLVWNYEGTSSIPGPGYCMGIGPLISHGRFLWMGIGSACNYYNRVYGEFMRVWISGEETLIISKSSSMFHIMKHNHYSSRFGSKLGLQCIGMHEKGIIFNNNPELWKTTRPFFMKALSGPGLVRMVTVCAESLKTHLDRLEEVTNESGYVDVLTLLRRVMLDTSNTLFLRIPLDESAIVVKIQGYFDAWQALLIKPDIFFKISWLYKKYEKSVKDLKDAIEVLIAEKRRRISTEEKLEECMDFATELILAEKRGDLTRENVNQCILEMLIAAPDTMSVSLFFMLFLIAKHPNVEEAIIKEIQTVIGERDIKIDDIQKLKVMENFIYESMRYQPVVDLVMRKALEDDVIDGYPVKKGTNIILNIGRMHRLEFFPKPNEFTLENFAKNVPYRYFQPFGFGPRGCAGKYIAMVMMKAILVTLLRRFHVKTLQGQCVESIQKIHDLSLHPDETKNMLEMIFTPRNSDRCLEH
Peroxisome proliferator-activated receptor gamma (Homo sapiens), sequence (P37231 whole entry, looked up): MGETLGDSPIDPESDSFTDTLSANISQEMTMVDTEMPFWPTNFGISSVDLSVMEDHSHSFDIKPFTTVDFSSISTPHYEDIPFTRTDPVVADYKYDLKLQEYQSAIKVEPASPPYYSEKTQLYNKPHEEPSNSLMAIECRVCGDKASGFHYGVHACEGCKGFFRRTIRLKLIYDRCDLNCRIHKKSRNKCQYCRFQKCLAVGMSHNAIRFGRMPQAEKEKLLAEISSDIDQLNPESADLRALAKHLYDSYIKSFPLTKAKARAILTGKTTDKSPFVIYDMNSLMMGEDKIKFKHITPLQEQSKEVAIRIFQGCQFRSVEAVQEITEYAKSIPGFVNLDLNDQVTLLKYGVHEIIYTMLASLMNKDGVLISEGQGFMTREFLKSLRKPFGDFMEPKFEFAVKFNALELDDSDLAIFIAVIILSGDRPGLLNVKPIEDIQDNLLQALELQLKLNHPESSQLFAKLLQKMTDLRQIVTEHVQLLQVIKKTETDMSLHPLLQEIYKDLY
Estrogen receptor (Homo sapiens), sequence (P03372 whole entry, looked up): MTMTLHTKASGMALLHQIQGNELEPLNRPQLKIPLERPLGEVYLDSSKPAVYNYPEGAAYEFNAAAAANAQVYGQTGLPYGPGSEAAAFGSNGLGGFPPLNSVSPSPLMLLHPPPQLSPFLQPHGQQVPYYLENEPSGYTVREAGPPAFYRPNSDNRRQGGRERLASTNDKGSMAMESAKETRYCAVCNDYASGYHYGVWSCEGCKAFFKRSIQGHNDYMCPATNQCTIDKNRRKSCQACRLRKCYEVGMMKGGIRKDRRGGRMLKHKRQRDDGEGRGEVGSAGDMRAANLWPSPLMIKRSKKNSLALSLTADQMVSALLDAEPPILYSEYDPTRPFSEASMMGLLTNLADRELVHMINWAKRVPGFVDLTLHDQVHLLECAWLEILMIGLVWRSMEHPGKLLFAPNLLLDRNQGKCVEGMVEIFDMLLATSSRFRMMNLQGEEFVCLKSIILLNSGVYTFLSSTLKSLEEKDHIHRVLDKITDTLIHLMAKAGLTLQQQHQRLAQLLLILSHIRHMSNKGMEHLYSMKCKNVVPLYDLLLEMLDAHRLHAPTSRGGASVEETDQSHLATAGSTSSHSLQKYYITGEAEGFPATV

CC(C)(C)NCC(O)COc1ccc(NC(=O)NC2CCCCC2)cc1 (centres undefined)
not listed: [12] | [13] | [14] | [15] | [16] | [17]
inactive: all other assays above

CO[C@@H]1COCC[C@@H]1N[C@@H]1CC[C@@](C(=O)N2CCc3ncc(C(F)(F)F)cc3C2)(C(C)C)C1
not listed: [1] | [2] | [4] | [16] | [17]
inactive: all other assays above

O=C(O)c1ccccc1[N+](=O)[O-]
not listed: [2] | [4] | [10] | [14] | [16] | [17]
inactive: all other assays above

COC(=O)c1cc(Cl)ccc1[N+](=O)[O-]
not listed: [1] | [10] | [15]
inactive: all other assays above

CCCc1nc(C)c2c(=O)[nH]c(-c3cc(S(=O)(=O)N4CCN(CC)CC4)ccc3OCC)nn12
not listed: [1] | [2] | [4] | [9] | [14] | [16] | [17]
inactive: all other assays above

Cc1ccc(Cl)c(OCC(O)CNC(C)(C)C)c1 (centres undefined)
inactive: [8] | [9] | [14] | [10] | [11] | [15]

Cc1c(Cl)cccc1Nc1ccccc1C(=O)O
not listed: [1] | [2] | [8] | [11] | [14]
inactive: all other assays above

COC(=O)Cc1cccc2ccccc12
not listed: [1] | [8] | [9] | [11] | [13]
inactive: all other assays above

CC1=C(C)C(=O)C(C(CCCCCC(=O)O)c2ccccc2)=C(C)C1=O (centres undefined)
not listed: [7] | [10] | [14] | [15]
inactive: all other assays above
